Out of some 5,500 compounds screened, about 2,000 (36%) were called active. Roughly 18% stayed inconclusive and do not appear here. No stated cut-off is given here; in the data, active means normalized growth mostly below about 0.91 (no sharp cut-off); inconclusive means no clear call, values can overlap the other calls; inactive means mostly above about 0.92. The list shows a part of the results.
Assay: chemical genetic growth profiling, strain panel (AID 1159580);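 further: tested at 20 µM; growth read once vehicle control cultures reached saturation at 30 °C; 1 = growth at the plate median or of vehicle wells; lower values mean less growth of the strain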
Details: growth OD

Measured: normalized growth

CC(NCCc1ccc(O)cc1)C(O)c1ccc(O)cc1 (centres undefined)
inactive: S. cerevisiae deletion strains, locus YJR043C, strain POL32, hits give low values 0.992 | S. cerevisiae deletion strains, locus YJR066W, strain TOR1, hits give low values 0.948 | S. cerevisiae deletion strains, locus YKL009W, strain mrt4, hits give low values 0.977 | S. cerevisiae deletion strains, locus YKL068W, hits give low values 0.985 | S. cerevisiae deletion strains, locus YKL085W, strain MDH1 (second series), hits give low values 0.984 | S. cerevisiae deletion strains, locus YKL085W, strain MDH1, hits give low values 0.984 | S. cerevisiae deletion strains, locus YKL160W, strain elf1, hits give low values 0.966 | S. cerevisiae deletion strains, locus YKL190W, strain CNB1, hits give low values 0.998 | S. cerevisiae deletion strains, locus YKR001C, strain vps1, hits give low values 0.987 | S. cerevisiae deletion strains, locus YKR026C, strain gcn3, hits give low values 0.985 | S. cerevisiae deletion strains, locus YKR091W, strain srl3, hits give low values 0.985 | S. cerevisiae deletion strains, locus YLL001W, strain dnm1, hits give low values 0.981 | S. cerevisiae deletion strains, locus YLL026W, hits give low values 0.999 | S. cerevisiae deletion strains, locus YLL041C, strain sdh2, hits give low values 0.983 | S. cerevisiae deletion strains, locus YLR027C, strain aat2, hits give low values 0.983 | S. cerevisiae deletion strains, locus YLR039C, strain RIC1, hits give low values 1.02 | S. cerevisiae deletion strains, locus YLR058C, strain SHM2, hits give low values 0.988 | S. cerevisiae deletion strains, locus YLR102C, strain apc9, hits give low values 0.98 | S. cerevisiae deletion strains, locus YLR113W, strain HOG1, hits give low values 1.01 | S. cerevisiae deletion strains, locus YLR221C, strain rsa3, hits give low values 1.03 | S. cerevisiae deletion strains, locus YLR258W, strain gsy2, hits give low values 0.954 | S. cerevisiae deletion strains, locus YLR262C, strain YPT6 (second series), hits give low values 0.993 | S. cerevisiae deletion strains, locus YLR262C, strain YPT6, hits give low values 0.977 | S. cerevisiae deletion strains, locus YLR268W, strain sec22, hits give low values 0.975 | S. cerevisiae deletion strains, locus YLR320W, strain mms22, hits give low values 0.987 | S. cerevisiae deletion strains, locus YLR330W, strain CHS5, hits give low values 0.987 | S. cerevisiae deletion strains, locus YLR342W, strain FKS1 (second series), hits give low values 0.984 | S. cerevisiae deletion strains, locus YLR342W, strain FKS1, hits give low values 0.974 | S. cerevisiae deletion strains, locus YLR357W, strain rsc2, hits give low values 0.916 | S. cerevisiae deletion strains, locus YLR370C, strain arc18, hits give low values 0.95 | S. cerevisiae deletion strains, locus YLR371W, strain rom2, hits give low values 0.975 | S. cerevisiae deletion strains, locus YLR384C, strain iki3, hits give low values 0.975 | S. cerevisiae deletion strains, locus YLR418C, strain cdc73, hits give low values 0.969 | S. cerevisiae deletion strains, locus YML016C, strain PPZ1, hits give low values 0.986 | S. cerevisiae deletion strains, locus YML032C, strain rad52, hits give low values 0.976 | S. cerevisiae deletion strains, locus YML120C, strain ndi1, hits give low values 1.02 | S. cerevisiae deletion strains, locus YML124C, strain tub3, hits give low values 0.99 | S. cerevisiae deletion strains, locus YMR058W, strain fet3, hits give low values 0.988 | S. cerevisiae deletion strains, locus YMR078C, strain ctf18, hits give low values 0.986 | S. cerevisiae deletion strains, locus YMR125W, strain sto1, hits give low values 0.98 | S. cerevisiae deletion strains, locus YMR129W, hits give low values 1.01 | S. cerevisiae deletion strains, locus YMR205C, strain PFK2, hits give low values 1 | S. cerevisiae deletion strains, locus YMR223W, strain ubp8, hits give low values 0.976 | S. cerevisiae deletion strains, locus YMR231W, strain pep5, hits give low values 0.997 | S. cerevisiae deletion strains, locus YMR307W, strain GAS1, hits give low values 0.891 | S. cerevisiae deletion strains, locus YNL067W, strain RPL9B, hits give low values 1.01 | S. cerevisiae deletion strains, locus YNL071W, strain lat1, hits give low values 0.993 | S. cerevisiae deletion strains, locus YNL128W, strain TEP1, hits give low values 0.962 | S. cerevisiae deletion strains, locus YNL183C, strain NPR1, hits give low values 0.959 | S. cerevisiae deletion strains, locus YNL209W, strain ssb2, hits give low values 0.961 | S. cerevisiae deletion strains, locus YNL233W, strain BNI4, hits give low values 1 | S. cerevisiae deletion strains, locus YNL248C, strain rpa49, hits give low values 0.921 | S. cerevisiae deletion strains, locus YNL250W, strain rad50, hits give low values 0.974 | S. cerevisiae deletion strains, locus YNL271C, strain bni1, hits give low values 0.973 | S. cerevisiae deletion strains, locus YNL298W, strain CLA4, hits give low values 0.981 | S. cerevisiae deletion strains, locus YNL307C, strain MCK1, hits give low values 0.987 | S. cerevisiae deletion strains, locus YNL322C, strain KRE1 (second series), hits give low values 0.985 | S. cerevisiae deletion strains, locus YNR049C, strain mso1, hits give low values 0.977 | S. cerevisiae deletion strains, locus YNR052C, strain pop2, hits give low values 0.985 | S. cerevisiae deletion strains, locus YOL006C, strain TOP1, hits give low values 1.02 | S. cerevisiae deletion strains, locus YOL012C, strain htz1 0.994 | S. cerevisiae deletion strains, locus YOL147C, strain pex11, hits give low values 0.983 | S. cerevisiae deletion strains, locus YOR001W, strain rrp6, hits give low values 1.03 | S. cerevisiae deletion strains, locus YOR061W, strain CKA2, hits give low values 0.984 | S. cerevisiae deletion strains, locus YOR069W, strain VPS5, hits give low values 0.99 | S. cerevisiae deletion strains, locus YOR070C, strain gyp1, hits give low values 0.976 | S. cerevisiae deletion strains, locus YOR080W, strain dia2, hits give low values 0.977 | S. cerevisiae deletion strains, locus YOR083W, strain WHI5, hits give low values 0.935 | S. cerevisiae deletion strains, locus YOR106W, strain vam3, hits give low values 0.99 | S. cerevisiae deletion strains, locus YOR136W, strain idh2, hits give low values 0.993 | S. cerevisiae deletion strains, locus YOR144C, strain elg1, hits give low values 0.987 | S. cerevisiae deletion strains, locus YOR184W, strain ser1, hits give low values 0.978 | S. cerevisiae deletion strains, locus YOR231W, strain MKK1, hits give low values 1 | S. cerevisiae deletion strains, locus YOR265W, strain rbl2, hits give low values 0.985 | S. cerevisiae deletion strains, locus YOR270C, strain vph1, hits give low values 1.01 | S. cerevisiae deletion strains, locus YOR290C, strain snf2, hits give low values 0.912 | S. cerevisiae deletion strains, locus YOR316C, strain cot1, hits give low values 0.984 | S. cerevisiae deletion strains, locus YPL051W, strain arl3, hits give low values 0.978 | S. cerevisiae deletion strains, locus YPL078C, strain atp4, hits give low values 0.946 | S. cerevisiae deletion strains, locus YPL106C, strain sse1, hits give low values 0.969 | S. cerevisiae deletion strains, locus YPL240C, strain hsp82, hits give low values 0.995 | S. cerevisiae deletion strains, locus YPL241C, strain CIN2, hits give low values 0.992 | S. cerevisiae deletion strains, locus YPL256C, strain CLN2, hits give low values 1.01 | S. cerevisiae deletion strains, locus YPR119W, strain clb2, hits give low values 0.986 | S. cerevisiae deletion strains, locus YPR141C, strain kar3, hits give low values 0.969 | S. cerevisiae deletion strains, locus YPR163C, strain tif3, hits give low values 0.982 | S. cerevisiae deletion strains, locus YPR167C, strain met16, hits give low values 0.972 | S. cerevisiae deletion strains, strain wtn01, hits give low values 0.976 | S. cerevisiae strains, strain wild type, hits give low values 0.989

Reference: PubChem BioAssay AID1159580 (chemical genetic matrix, 2015)
